Compound activity from PubChem BioAssay.
An excerpt weighted towards active compounds, which were near 2.9% of everything screened.
CRFR2-BP ag – agonists of human CRF-binding protein/CRF-R2 receptor complex; HEK293 CRF-R2/CRF-BP, calcium dye fluorescence (FLIPR); percent of saturating CRF peptide response; activation, % at 13.2 µM; 350,000 tested, 0.46% active; AID 588473;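 active = activation of at least 50%, plus an integration ratio under a set limit after plate pattern correction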
CRFBP-R2 block – blocks CRF-induced signaling of the CRF-BP/CRF-R2 complex; 350,000 tested, 0.59% active; HEK293 CRF-R2/CRF-BP, CRF-induced calcium fluorescence; inhibition, % at 11.8 µM;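 active = inhibition of the ligand-induced calcium signal above about 50% at the single tested concentration, limit read from the data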
MEKK2wt PB1 HTS – raises or lowers MEK5 binding to wildtype human MEKK2 PB1 domain; Q9Y2U5; bead flow cytometry, Alexa488-MEK5 binding to MEKK2 WT; actives lie on both sides; binding response (% of control), % at 10 µM; 290,000 tested, 1.1% active; AID 1531; in the data active = binding response below about 67% or above about 130%
ABCB6 inh MLPCN – human ABCB6 transporter inhibition; 360,000 tested, 0.19% active; Q9NP58; fluorescence ratio to DMSO, % at 10 µM; K562-ABCB6 porphyrin accumulation, flow cytometry, 1 h; active compounds read low;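 active = fluorescence ratio to DMSO below 75%, the collection mean minus 3 SD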;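 also: signal is porphyrin accumulated inside mitochondria; lower ratio means ABCB6 inhibition with less porphyrin fluorescence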
MEKK3 PB1 HTS – raises or lowers MEK5 binding to the human MEKK3 PB1 domain; bead-based flow cytometry, Alexa488-MEK5 binding to MEKK3; actives lie on both sides; 0 = blocked by unlabeled MEK5, 100 = vehicle; binding response (% of control), % at 10 µM; 290,000 tested, 1.4% active; AID 1529;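 active = binding response more than 3 SD above or below the average of its plate-row segment, actives on both sides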;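 also: Alexa488 bead fluorescence after subtracting the streptavidin-only scavenger bead signal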
Target sequence (Q99759 whole entry, looked up, the tested form may be a part): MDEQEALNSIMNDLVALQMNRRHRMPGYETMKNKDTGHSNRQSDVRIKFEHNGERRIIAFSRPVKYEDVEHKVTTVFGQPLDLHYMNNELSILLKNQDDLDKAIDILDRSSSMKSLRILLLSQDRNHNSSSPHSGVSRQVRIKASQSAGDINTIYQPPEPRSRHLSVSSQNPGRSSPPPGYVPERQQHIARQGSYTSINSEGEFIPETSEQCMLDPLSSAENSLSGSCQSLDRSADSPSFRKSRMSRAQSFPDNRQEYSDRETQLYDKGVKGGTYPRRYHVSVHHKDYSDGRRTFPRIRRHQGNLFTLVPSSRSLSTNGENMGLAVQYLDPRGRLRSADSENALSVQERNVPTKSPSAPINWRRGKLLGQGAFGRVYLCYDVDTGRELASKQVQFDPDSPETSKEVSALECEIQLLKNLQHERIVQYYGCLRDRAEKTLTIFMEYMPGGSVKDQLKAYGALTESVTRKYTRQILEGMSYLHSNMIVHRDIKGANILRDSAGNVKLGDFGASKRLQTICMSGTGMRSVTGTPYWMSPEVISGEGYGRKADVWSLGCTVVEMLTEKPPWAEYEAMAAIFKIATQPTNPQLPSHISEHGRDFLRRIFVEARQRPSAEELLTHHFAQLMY
MEKK2 mut-MEK5 – signal of MEK5 binding to mutant human MEKK2 PB1 domain; 290,000 tested, 0.35% active; bead flow cytometry, Alexa488-MEK5 binding to MEKK2 mutant; AID 1530; percent response, % at 10 µM; in the data active = percent response above about 24%, passing the limit was not always enough
Of the large screens only hits and unclear results are named; the others gave an inactive call; [ ] = remark or other dose.

COc1ccc2c(c1C)CCC(C)(C#N)C2=O (stereo not drawn)	none (no result: MEKK2wt PB1 HTS, MEKK3 PB1 HTS, MEKK2 mut-MEK5)
CN(Cc1ccccc1)C(=O)Cn1nnc(-c2ccccc2)c1COc1ccccc1	none (no result: CRFR2-BP ag, CRFBP-R2 block, MEKK2wt PB1 HTS, MEKK3 PB1 HTS, MEKK2 mut-MEK5)
Cc1ccccc1-n1ccnc1SCC(=O)NC1CCCC1	none
Cc1ccc(C(=O)NCCNC(=O)c2ccc(F)cc2)cn1	CRFR2-BP ag 79.8
CC1=C(C)/C(=N\OS(=O)(=O)c2ccccc2)C=CC1=O	CRFR2-BP ag 57
O=C(Nc1ccc(Oc2cccnc2)nc1)c1ccc(C(F)(F)F)cc1	CRFBP-R2 block 55
O=C(NCC1CC1)c1cccc2c1C(=O)c1ccc(N3CCCC3)cc1S2(=O)=O	none (no result: MEKK2wt PB1 HTS, MEKK3 PB1 HTS, MEKK2 mut-MEK5)
CC1=CN2C(=NC(=O)CC2(C)C(=O)N(CC(=O)NC2CCCC2)c2ccccc2C)C=C1 (stereo not drawn)	CRFBP-R2 block 54.2
OC(c1ccccc1)(c1nc(/C=C/c2ccc(C(F)(F)F)cc2)cs1)C(F)(F)F (stereo not drawn)	none (no result: CRFR2-BP ag, CRFBP-R2 block, MEKK2wt PB1 HTS, MEKK3 PB1 HTS, MEKK2 mut-MEK5)
O=C1Nc2cc(C(=O)NCCCN3CCOCC3)ccc2S/C1=C/c1cccc(Cl)c1	MEKK2wt PB1 HTS 147
O=C1[C@H]2[C@@H](c3ccccc3)N[C@]3(CCCN(Cc4ccc(F)cc4)C3=O)[C@H]2C(=O)N1Cc1ccccc1	none (no result: MEKK2wt PB1 HTS, MEKK3 PB1 HTS, MEKK2 mut-MEK5)
O=C(CN1CCCC(O)C1)N1c2ccccc2Sc2ccc(C(F)(F)F)cc21 (stereo not drawn)	none
CC(=O)c1ccc(-c2cccs2)s1	CRFBP-R2 block 64
Nc1ccc(C(=O)Nc2cccc3ncccc23)cc1	none
CCN1CCN(CCCN(Cc2ccco2)C(=S)Nc2ccc(Cl)cc2)CC1	none
O=C1c2ccccc2-c2nnc(-c3ccc(O)cc3)cc21	CRFBP-R2 block 103
CSc1ccccc1OCc1cc(C(=O)NCc2csc(C(C)C)n2)no1	CRFBP-R2 block 105
CCCn1cc(CN2CCC(C(=O)Nc3cccc(-c4cscn4)c3)CC2)c(C)n1	none
CCCCn1c(N)c(N(CCC(C)C)C(=O)c2c(C)noc2C)c(=O)[nH]c1=O	none (no result: MEKK2wt PB1 HTS, MEKK3 PB1 HTS, MEKK2 mut-MEK5)
O=C1Nc2ccc(Br)cc2C12NNc1ccccc1O2 (stereo not drawn)	MEKK2wt PB1 HTS -4.0
COc1ccc2c(C)cc(SCn3nnc4ccccc4c3=O)nc2c1	CRFBP-R2 block 53
COc1ccc(/C=C\C(=O)O[C@@H]2C(O)C(O[C@@H]3OC(C)[C@H](O[C@@H]4OCC(O[C@H]5O[C@H](CO)[C@@H](O)C(O)C5O)C(O)C4O)C(O)C3O)[C@H](OC(=O)[C@]34CCC(C)(C)C[C@@H]3C3=CCC5[C@@]6(C)CC(O)C(O[C@@H]7OC(CO)C(O)[C@H](O)[C@H]7O)[C@@](C)(C(=O)O)C6CC[C@@]5(C)[C@]3(CO)CC4)O[C@H]2C)cc1 (stereo partly drawn)	CRFR2-BP ag 132 (no result: MEKK2wt PB1 HTS, MEKK3 PB1 HTS, MEKK2 mut-MEK5)
O=C(CSc1nnc(Cc2cc(=O)[nH]c(=O)[nH]2)n1-c1ccccc1)NCC1CCCO1 (stereo not drawn)	none
Cc1ccc(NC(=S)N/N=C2\CC(C)(C)Oc3ccc(O)cc32)cc1	none
N#C/C(=C\c1ccccn1)c1nc2ccccc2s1	CRFR2-BP ag 82
Cc1cc(OCC(=O)C(C)(C)C)c2c(C)c(C)c(=O)oc2c1	CRFBP-R2 block 109
CCCCN(CC)C(=S)Nc1ccc2nc(N3CCN(C)CC3)cc(C)c2c1	none
C=CCn1cc(CN2CCC(C(=O)Nc3cccc(-c4cccc(Cl)c4)c3)CC2)c(C)n1	MEKK2wt PB1 HTS 157
CCOc1ccc(/C=C2/Sc3ccc(C(=O)NCC4CCCO4)cc3N(C)C2=O)cc1OC (stereo not drawn)	none
COc1ccc(NC(=O)CN2C(=O)NC(C)(C3CC3)C2=O)cc1S(=O)(=O)N1CCOCC1 (stereo not drawn)	none (no result: MEKK2wt PB1 HTS, MEKK3 PB1 HTS, MEKK2 mut-MEK5)
O=C(CNC(=O)c1ccc(N2C(=O)c3ccccc3C2=O)cc1)OCC(=O)c1ccccc1	none
COc1ccccc1OCC(=O)NNC(=O)c1cnccn1	CRFBP-R2 block 56 (no result: MEKK2wt PB1 HTS, MEKK3 PB1 HTS, MEKK2 mut-MEK5)
CC1(C)Cc2c(sc(NC(=O)c3ccc(C(=O)c4ccccc4)cc3)c2C(N)=O)C(C)(C)N1	MEKK2wt PB1 HTS 150
COc1ccccc1CNC(=O)COc1ccc(S(=O)(=O)N2CCCC2)cc1	none
Cc1onc(-c2ccccc2Cl)c1C(=O)Nc1ccc(S(=O)(=O)NCC2CCCO2)cc1 (stereo not drawn)	none
CCOC(=O)CN(C(=O)c1snc(C(N)=O)c1N)C(C(=O)NC1CCCCC1)c1ccc(F)cc1 (stereo not drawn)	none
Cc1ccc(C(=O)c2no[n+]([O-])c2C(=O)c2ccc(C)cc2)cc1	ABCB6 inh MLPCN 67
O=C(CSc1nnc(Cc2cc(=O)[nH]c(=O)[nH]2)n1-c1ccc(Cl)cc1)NCC1CCCO1 (stereo not drawn)	MEKK2wt PB1 HTS 8.0
Cc1nn(-c2ccccc2)c(Cl)c1/C=N/Nc1ccc(S(=O)(=O)Nc2ccccc2C(=O)O)cc1[N+](=O)[O-]	CRFBP-R2 block 74 (no result: MEKK2wt PB1 HTS, MEKK3 PB1 HTS, MEKK2 mut-MEK5)
Cc1ccc(Nc2ncc3c(n2)CC(C)(C)CC3=O)cc1	none
N#C/C(=C/c1ccc(N2CCOCC2)o1)C(=O)NC1CCCCC1	CRFR2-BP ag 50
O=C(COC(=O)CCc1c[nH]c2ccccc12)NCc1ccccc1	none
O=C(NC1CCCCC1)NS(=O)(=O)c1ccc2c(c1)CCC2	CRFBP-R2 block 63 (no result: MEKK2wt PB1 HTS, MEKK3 PB1 HTS, MEKK2 mut-MEK5)
O=C(O)c1cccc2cccc(-c3c4ccc(=O)c(O)c-4oc4c(O)c(O)ccc34)c12	CRFBP-R2 block 51 (no result: MEKK2wt PB1 HTS, MEKK3 PB1 HTS, MEKK2 mut-MEK5)
CCCCNC(=S)NNC(=O)CCn1nc(C)c(Br)c1C	none
C/C(=C\C=C(C#N)C#N)c1cc(C#N)c(N)o1	CRFR2-BP ag 64.2
CC(Sc1nnc(Cc2cccs2)n1C1CC1)C(=O)NC1CCS(=O)(=O)C1 (stereo not drawn)	CRFBP-R2 block 63 (no result: MEKK2wt PB1 HTS, MEKK3 PB1 HTS, MEKK2 mut-MEK5)
N#CC(C#N)=C(Nc1ccc(F)cc1)SCc1cccc(F)c1	CRFR2-BP ag 105, CRFBP-R2 block 94, MEKK2wt PB1 HTS 4.0[inhibitor], MEKK3 PB1 HTS 3.0[inhibitor]
COC(=O)C=CC(=NNc1ccccc1)c1ccccc1	none (no result: MEKK2wt PB1 HTS, MEKK3 PB1 HTS, MEKK2 mut-MEK5)
Cn1c(=O)cc(OCCCC(=O)NCCN2CCN(c3ccccc3F)CC2)c2ccccc21	CRFBP-R2 block 82
COc1ccc(OC)c(/C=c2\sc3nc(-c4cccs4)nn3c2=O)c1	CRFR2-BP ag 175
COC(=O)c1cn(Cc2cc(OC)ccc2OC)cc(F)c1=O	none
CCOC(=O)[C@@H]1[C@H]2COc3cc(OC)ccc3[C@@H]2N2C(=O)N(c3cccc(Cl)c3)C(=O)[C@@]12C	none
CCOC(=O)C1=C(COC(=O)CSc2ccc(C)cc2C)NC(=O)NC1C (stereo not drawn)	none (no result: MEKK2wt PB1 HTS, MEKK3 PB1 HTS, MEKK2 mut-MEK5)
CCCCn1c(-c2ccc(Cl)c(Cl)c2)nc2cc3[nH]c(=O)c(C(C)C)nc3cc21	none
CC(=O)c1ccc(N2CCN(C(=O)[C@H](C)NC(=O)c3ccccc3Cl)CC2)cc1	none
CC(Sc1nnc(C2CC2)n1C1CC1)C(=O)NCc1cccs1 (stereo not drawn)	none (no result: MEKK2wt PB1 HTS, MEKK3 PB1 HTS, MEKK2 mut-MEK5)
Cc1ccc(OCCC(=O)OCC(=O)NC(=O)c2ccccc2)cc1	none (no result: MEKK2wt PB1 HTS, MEKK3 PB1 HTS, MEKK2 mut-MEK5)
COc1ccc(CN2CCOCCOCCOCCOCC2)cc1	MEKK2wt PB1 HTS -3.0
